Measurements reported in PubChem BioAssay (NCI).
Several values for one entry are separate records, joined by “and”; a condition that tells them apart may be missing. Equal values may be shown once. Compounds without any hit were thinned out: in the full panel of roughly 83,000, 20% have a hit.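 48-hour exposure, single concentration, 96-well plates; percent growth endpoint where 0 means no net growth. Active: below 10.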 Activity calls are given as the source filed them.

system: IGROV1 ovarian; test: NCI-60 one-dose screen, 48 h (100 = growth as untreated, 0 = no growth, -100 = all killed); settings: 10 µM unless noted
Method: Growth inhibition of the IGROV1 human tumor cell line is measured as a screen for anti-cancer activity. Cells are grown in 96 well plates and exposed to the test compound for 48 hours. Compounds are tested at a single concentration, which is 10^-5 M for most compounds. The reported endpoint is percent growth (GI% or GIPRCNT), where numbers from 0 - 100% represent growth inhibition, and numbers from -100% - 0 represent cell death. For example, a value of 40 represents 60% growth inhibition. A value of 0 means no net growth occurred over the course of the experiment. A value of -40 indicates 40% of cells at the beginning of the experiment died by the end of the experiment. A value of -100 means all cells are dead at the end of the experiment.
NCI-60 Human Tumor Cell Lines Screen was performed using the standard one-dose NCI protocol, which is described in more detail at https://dtp.cancer.gov/discovery_development/nci-60/default.htm.
Compounds with GIPRCNT values below 10 were considered active. Activity score was based on GIPRCNT using the following formula: […]
Score is 0 for GIPRCNT values of 100 or above, 50 for GIPRCNT values of 0, and 100 for GIPRCNT values of -100.

| Compound | growth |
| --- | --- |
| COC(=O)c1nc(=S)[nH]c(C(=O)OC)c1C(=O)c1ccc(OC)cc1 | 99.9% (inactive) |
| CCCCCCC(C)CC1=C(O)c2ccccc2C(=O)C1=O (stereo not given) | 41.5% (inactive) |
| Cc1cc(=NO)cc(C)n1O | 114% (inactive) |
| CCOC(=O)c1ccncc1 | 111% (inactive) |
| Nc1ccccc1SC1CC(=O)N(c2ccc(I)cc2)C1=O (stereo not given) | 85.2% (inactive) |
| CC(=O)Nc1ccc(OC(C)=O)cc1 | 23.7% (inactive) and 113% (inactive) |
| O=[N+]([O-])c1ccc(N/N=C/C2CCCCCC2)c([N+](=O)[O-])c1 | 91% (inactive) |
| CN(C)C(=N)N=C(N)N | 98.7% (inactive) and 128% (inactive) |
| NCCCCCC(=O)O | 116% (inactive) and 101% (inactive) |
| CC(C)(C)OC(=O)CC1(O)CCCCC1 | 114% (inactive) |
| COc1ccc(CCO)cc1 | 99.6% (inactive) |
| COc1cc2oc3cc(=O)cc4oc(-c5ccccc5)cc(c2c2c1CCC(c1ccccc1)O2)c43 (stereo not given) | 70.3% (inactive) |
| CC1=CC(=O)C=CC1=Nc1ccc(N(C)C)cc1 | 88.5% (inactive) and 49.4% (inactive) |
| CNc1ccc(Cl)cc1S(=O)(=O)c1ccccc1[N+](=O)[O-] | 78.8% (inactive) and 104% (inactive) |
| CC1CC(O)CC(C)(C)C1.CC1CC(O)CC(C)(C)C1.CC1CC(O)CC(C)(C)C1.CC1CC(O)CC(C)(C)C1.[Ti] (stereo not given) | 101% (inactive) |
| COc1ccc(CCNC(=S)NN)cc1OC | 107% (inactive) |
| N=c1sc2ccccc2n1CC(=O)O | 107% (inactive) |
| Cc1cc(O)c(C(C)C)cc1N=O | 124% (inactive) and 112% (inactive) |
| COc1ccc(/C=N/Nc2nc3ccccc3s2)cc1 | 68.5% (inactive) |
| N#Cc1c[nH]n2ccnc12 | 93.1% (inactive) |

| Compound | growth |
| --- | --- |
| O=[N+]([O-])c1cccc2ccc(N/N=C/c3ccccc3O)nc12 | -10.5% (active) |
| O=C(c1ccccc1)C1(Br)CCCCC1 | 97.2% (inactive) |
| COC(=O)c1nc(N)nc(C(=O)OC)c1C(=O)c1ccc(F)cc1 | 111% (inactive) |
| CC(=O)/C(N=Nc1ccc(S(=O)(=O)c2ccc(N=N/C(C(C)=O)=C(/C)O)cc2)cc1)=C(\C)O | 92.9% (inactive) |
| CN(C)C(=S)N(C)C | 153% (inactive) |
| Cc1c(Cl)cc(Cl)c(N)c1Cl | 114% (inactive) |
| O=C1C2=C(Nc3cc(Cl)ccc3N2)OC1c1c[nH]c2ccc(COc3ccccc3)cc12 (stereo not given) | 65.3% (inactive) |
| COc1ccc(CCl)c(C)c1OC | 104% (inactive) |
| OCc1cccc(F)c1 | 79.6% (inactive) |
| CC(=O)Oc1cc(C)c(OC(C)=O)c(C)c1C | 122% (inactive) |
| O=P(O)(O)OC1C(OP(=O)(O)O)C(OP(=O)(O)O)C(OP(=O)(O)O)C(OP(=O)(O)O)C1OP(=O)(O)O.[Cu+2] (stereo not given) | 86.9% (inactive) |
| CCOC(=O)C1=C(C)NC(C)=C(C(=O)OCC)C1 | 100% (inactive) and 112% (inactive) |
| CCCCNC(=O)c1ccccc1C | 96.2% (inactive) |
| CC1(C)OC(=O)C(=Cc2ccc(C#N)cc2)C(=O)O1 | 107% (inactive) and 105% (inactive) |
| CCOc1ccc(/C=C\C(=O)O)cc1 | 101% (inactive) |
| CC(=O)Oc1ccc(C2(c3ccc(OC(C)=O)cc3)C(=O)Nc3ccccc32)cc1 | 65% (inactive) and 46.1% (inactive) |
| Cn1c(-c2ccccc2)cc(=O)cc1-c1ccccc1 | 88% (inactive) |
| NC1=NC(c2ccccc2)N=C(Nc2ccccc2)N1 (stereo not given) | 110% (inactive) and 111% (inactive) |
| Nc1ccc(O)c(C(=O)O)c1 | 96.8% (inactive) and 111% (inactive) and 105% (inactive) |
| NNc1ncnc2cccc(Cl)c12 | 102% (inactive) |
